The list is not random: actives were taken first. Their share in the collection is about 2.3%.
Rin1-Abl PPI inh = inhibitors of human Rin1-Abl protein interaction; P00519+Q13671; 360,000 tested, 0.4% active; inhibition, % at 7.35 µM; TR-FRET Rin1/Abl binding, biochemical; in the data active means inhibition above about 5%, passing the limit was not always enough
IDE inh = cellular human IDE inhibition; P14735; HEK cells, FAbetaB cleavage, fluorescence polarization; inhibition, % at 5.59 µM; 320,000 tested, 0.41% active; AID 434962;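 active means percent inhibition above the average of all tested compounds plus 3 SD, set per screening campaign, cut at about 16% in these data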;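 further: IDE supplied by intact live HEK cells; FP after avidin binding of uncleaved biotin substrate so inhibition keeps polarization high; 0% = DMSO wells and 100% = 60 µM reference IDE inhibitor Ii1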
Rpn11 inh = Rpn11 (human) deubiquitinase inhibition; inhibition, % at 20 µM; 360,000 tested, 0.59% active; AID 588493; O00487; human 26S proteasome, Ub4-pepOG fluorescence polarization; 20S core pre-blocked with epoxomicin;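 active means inhibition at 20 µM, scaled to each plate's controls, above about 33%, limit read from the data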
IDE cell activ = activators of human insulin-degrading enzyme in cells. P14735. HEK cells, FAbeta-B cleavage, fluorescence polarization; 0% vehicle, 100% cell-free pure enzyme wells. activation, % at 5.96 µM. 340,000 tested, 0.073% active. AID 493087;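 active means activation above the mean of all tested compounds plus 3 SD, set per screening campaign, cut at about 17% in these data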
Calb FLC = C. albicans growth modulation with fluconazole; C. albicans CaCi-2 (fluconazole-resistant clinical isolate) + fluconazole, Alamar Blue growth, 48 h; growth inhibition, % (concentration not given with the values); 300,000 tested, 0.57% active; AID 1979;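 active means growth inhibition above about 58% in most replicates, limit read from the data, passing the limit was not always enough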;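 further: all wells also contain fluconazole at 8 µg/ml as a sub-toxic cotreatment; 0% = median of DMSO wells and 100% = median of geldanamycin control wells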
TPT1 inhibitor = blocks Candida albicans tRNA 2'-phosphotransferase. recombinant caTPT1, FP RNA substrate dephosphorylation. inhibition, % at 5 µM. 300,000 tested, 0.81% active. AID 1962;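 active means inhibition above the mean of all tested compounds plus 3 SD, set per screening campaign, cut at about 24% in these data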;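 further: plate controls were DMSO alone for no effect and ferristatin control at 100 nM for full effect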
TPT1 inh confirm = confirmation of Candida albicans TPT1 inhibitors; recombinant caTPT1, fluorescence polarization, RNase T1 coupled; 2,400 tested, 74% active; shares compounds with TPT1 inhibitor; inhibition, % at 5 µM;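 active means inhibition above the primary screen limit, the mean inhibition of all tested compounds plus 3 SD, cut at about 25% in these data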
RNase T1 counter = counter-screen for TPT1 inhibitors: inhibitors of Aspergillus oryzae RNase T1; shares compounds with TPT1 inhibitor; RNase T1 cleavage, fluorescence polarization, 1536-well; inhibition, % at 5 µM; 2,400 tested, 83% active; AID 2153;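 active means inhibition above the solvent-only control well mean plus 3 SD, limit set per screening run, cut at about 23% in these data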;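 further: plate controls were DMSO wells with enzyme for no effect and wells without RNase T1 for full effect; inhibitors block cleavage so intact labeled substrate keeps polarization high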
An asterisk follows results filed as active; ? = inconclusive; / = no result shown; + = active, no number.

SMILES	Rin1-Abl PPI inh	IDE inh	Rpn11 inh	IDE cell activ	Calb FLC	TPT1 inhibitor	TPT1 inh confirm	RNase T1 counter
COc1ccc(/C=C/c2cc[n+](C(=O)Cc3ccccc3)cc2)cc1	2	2	21	2	-46	26*	7	8
CC1CCCN(S(=O)(=O)c2ccc(C(=O)Nc3sc4c(c3C(N)=O)CCN(C)C4)cc2)C1 (configuration not stated)	-1	7	7	1	6	73*	64*	71*
COC(=O)[C@H]1[C@H]2C[C@@H]3c4[nH]c5cc(OC)ccc5c4CCN3C[C@H]2C[C@@H](OC(=O)c2cc(OC)c(OC)c(OC)c2)[C@@H]1OC	-4	5	19	3	/	41*	45*	58*
Nc1ccc(S(=O)(=O)Nc2ccc(C(=O)c3ccccc3)cc2)cc1	2	-3	-4	1	-78	-1	/	/
COc1ccc(N2CCN(CCS(=O)(=O)c3cc(Cl)ccc3Cl)CC2)cc1	0	-1	0	-3	/	/	/	/
Cc1nc2ccc(C(=O)N3CCN(C(=O)c4ccco4)CC3)cn2c1N(C)C(=O)CCc1ccccc1	0	/	1	/	/	/	/	/
C=CCNC(=O)CN1N=C(c2ccc(C)cc2)CCC1=O	0	-5	-4	2	6	-3	/	/
COc1cccc(/C=C2\SC(=S)N(CCCC(=O)Nc3cccc(C(=O)O)c3)C2=O)c1	-4	/	-4	/	/	/	/	/
CCN(CC)c1ccc(/C=C/c2cc(-c3ccccc3)c3ccccc3n2)cc1	0	5	/	-6	6	94*	87*	90*
CS(=O)(=O)/C(C#N)=C\c1cnc(S(=O)(=O)c2ccccc2)s1	/	7	/	/	1	35*	6	12
N#C/C(=C/c1ccc(N2CCOCC2)o1)C(=O)NC1CCCCC1	-18	9	/	-36	47	156*	173*	166*
O=c1cc(O)c2sc(Nc3ccc(F)cc3)nc2[nH]1	3	0	35	-4	-26	35*	20	29*
COc1ccc(-c2oc3ccccc3c2C(=O)OCc2ccccc2OC)cc1	-1	3	12	-1	-5	1	/	/
COc1ccc(C)cc1Nc1n[n+](-c2ccccc2)c(-c2cc([N+](=O)[O-])cc(OC)c2O)s1	-1	-5	/	-6	-8	24*	120*	120*
N#C/C(=C\c1ccc(N2CCOCC2)o1)c1ccccc1	3	-5	/	-9	-22	67*	138*	137*
CCCCn1c(N)c(N(CC(C)C)C(=O)c2ccc(S(=O)(=O)N3CCCCC3)cc2)c(=O)[nH]c1=O	0	3	0	-1	-1	-2	/	/
COc1ccccc1CNc1nc(NCc2ccccc2OC)c2sccc2n1	-2	/	4	/	/	/	/	/
CCSC1=N/C(=C\C=C2/Oc3ccccc3N2CC)C(=O)S1	-8	20*	/	-35	10	138*	148*	143*
O=C(NCCS(=O)(=O)N1CCC2(CC1)OCCO2)c1ccccc1	3	-1	-3	3	-4	-4	/	/
CC(C)N1CCc2c(sc(NC(=O)c3ccc(S(=O)(=O)N4CCOCC4)cc3)c2C(N)=O)C1	-7	1	16	4	2	36*	43*	56*
CCN(CC)c1ccc(C=C2C(=O)OC3(CCCC3)OC2=O)cc1	4	-4	28	2	-1	29*	140*	142*
O=C(/C=C/NNC(=O)c1ccccc1)c1ccc([N+](=O)[O-])cc1	2	6	-2	3	?	-3	/	/
Cc1c(Cl)c([N+](=O)[O-])nn1CC(=O)NCc1ccc(Cl)cc1	-2	5	-8	-5	-30	-2	/	/
O=C1OCC(c2ccc(Cl)s2)=C1c1ccccc1[N+](=O)[O-]	3	2	-1	5	11	-1	/	/
CN1CCN(S(=O)(=O)c2cc([N+](=O)[O-])ccc2N/N=C/c2ccc(Cl)cc2)CC1	-4	3	2	7	18	1	/	/
SMILES	Rin1-Abl PPI inh	IDE inh	Rpn11 inh	IDE cell activ	Calb FLC	TPT1 inhibitor	TPT1 inh confirm	RNase T1 counter
O=C1/C(=C/c2ccccc2)SC(=S)N1C1CCS(=O)(=O)C1 (configuration not stated)	3	-2	-4	2	0	-3	/	/
CCOc1ccc(NCc2cccn2-c2nnc(N3CCC(C(=O)NCCCN4CC(C)CC(C)C4)CC3)s2)cc1 (configuration not stated)	1	3	1	-1	1	0	/	/
O=C(O)CCCNc1cc(N2CCN(C(=O)c3ccco3)CC2)c2noc3c2c1C(=O)c1ccccc1-3	-4	5	/	0	7	96*	170*	141*
Cc1cc(NC(=O)COC(=O)Cn2[nH]c(=O)c3ccccc3c2=O)c([N+](=O)[O-])cc1C	2	4	-2	4	/	/	/	/
C[C@H]1CN([C@@H](C)CO)C(=O)Cc2cc(NC(=O)CCC(F)(F)F)ccc2O[C@H]1CN(C)CC1CC1	-1	3	2	6	/	/	/	/
COc1cc2c(cc1OC)C(C)N(C(=O)c1ccc(Cl)c(S(=O)(=O)N3CCCCC3)c1)CC2 (configuration not stated)	0	4	0	-1	/	-2	/	/
CNC(=O)/C(C#N)=C/c1c(N2CCCCCC2)nc2ccccn2c1=O	-3	2	0	-2	7	36*	51*	60*
N#CC1(C#N)C2=C(CCCC2)NC(c2ccccc2)C1(C#N)C#N (configuration not stated)	/	7	/	/	-5	30*	25*	34*
O=C1C=C(O)CC2(CCCCC2)C1	4	/	9	/	/	/	/	/
Cc1sc2nc(CSc3nc4ccccc4s3)[nH]c(=O)c2c1C	/	0	/	/	7	42*	52*	64*
CCc1ccc(CN(Cc2cccnc2)C(=O)/C=C/c2ccc(OC)cc2)cc1	-1	2	/	2	2	39*	89*	102*
Cc1nn(-c2ccccc2)c(C)c1C(=O)OC(C)C(=O)NC1CCCCC1C (configuration not stated)	2	5	4	2	/	/	/	/
CCN(CC)c1ccc(C=C2C(=O)OC(C)(C(C)(C)C)OC2=O)cc1 (configuration not stated)	-2	2	/	3	-12	78*	162*	152*
CCN1c2ccccc2NC2C1C(C(C)=O)C(=O)N2c1ccc(Cl)cc1 (configuration not stated)	-3	-3	/	-8	19	60*	76*	85*
COC(=O)c1ccccc1C(=O)N(c1ccccc1)c1ccccc1	2	-5	4	3	0	-1	/	/
CN(c1ccccc1)S(=O)(=O)c1cccc(NC(=O)CN2CCCc3ccccc32)c1	-2	-2	32	8	-7	37*	25*	37*
CC(=O)N[C@@H](Cc1ccc(O)cc1)CN1C(N)=NC[C@@H]1CC(C)C	-1	4	-6	0	19	-2	/	/
O=C(CCN1C(=O)c2ccccc2S1(=O)=O)Nc1ccc(F)c(F)c1F	5	-7	-6	6	11	0	/	/
